The full ranking holds about 33,000 sequences; the median of “e-score” is about -0.053, and the highest 2% start at about 0.38. Only a selection was taken, and the highest values are over-represented in it overall.
Molecular target: T1, SIX1 homeodomain (reference allele) (human, UniProt Q15475 108-198)
T1 sequence: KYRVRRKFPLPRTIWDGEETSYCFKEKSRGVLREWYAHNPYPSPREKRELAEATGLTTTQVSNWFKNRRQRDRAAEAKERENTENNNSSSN
Assay: universal protein binding microarray; Universal all-10-mer PBM (8x60K, AMADID 030236), 300 nM GST-tagged protein, Alexa Fluor 488 anti-GST; buffer, salt, pH and temperature not stated (as in Berger); high values mean tight binding
Settings: protein: ivt; tags: N-terminal GST; dsDNA, one strand shown
In short: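 Homeodomains fused to GST were made by in vitro transcription/translation and measured by anti-GST western blot with a recombinant GST standard curve. At 300 nM final concentration, they were applied in duplicate to universal 'all 10-mer' protein binding microarrays (8×60K format).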

Row | Sequence | binding signal [E-score]
1 | ATATCATG | 0.458 ± 0.0133
2 | ATCGATAC | 0.446 ± 0.0107
3 | ACGCATAT | 0.233 ± 0.00465
4 | CCTGATAG | 0.266 ± 0.022
5 | ATCTTGTC | 0.153 ± 0.0184
6 | ACCGTCTC | 0.251 ± 0.0203
7 | CCCCGCAC | 0.189 ± 0.188
8 | GACACCGC | 0.398 ± 0.0204
9 | ATATCGAG | 0.335 ± 0.0302
10 | GTATCCGA | 0.426 ± 0.0105
11 | ATATGAGG | 0.156 ± 0.0225
12 | CACTGATC | 0.284 ± 0.00727
13 | ATACACGA | 0.234 ± 0.00563
14 | ATCTATTC | 0.24 ± 0.00333
15 | ACACCGCC | 0.321 ± 0.0533
16 | CCCTCTCA | 0.17 ± 0.048
17 | ATGTATCC | 0.407 ± 0.00354
18 | CGATCGAG | 0.21 ± 0.0298
19 | CCATCCCC | 0.203 ± 0.0814
20 | CCGATGAG | 0.173 ± 0.0124
21 | CTCTCCCC | 0.164 ± 0.0775
22 | ATATACCA | 0.326 ± 0.0157

Row | Sequence | binding signal [E-score]
23 | AGCAATAC | 0.298 ± 0.00343
24 | ATCGAAGA | 0.293 ± 0.0315
25 | CTGGATCC | 0.351 ± 0.0527
26 | ATCATCGG | 0.365 ± 0.0324
27 | ATACCTAA | 0.273 ± 0.0487
28 | AGTATCGC | 0.435 ± 0.0231
29 | CGGTGAGA | 0.253 ± 0.0378
30 | CTTGTATC | 0.266 ± 0.0293
31 | ACTACCTA | 0.157 ± 0.0187
32 | AGCTATAC | 0.235 ± 0.02
33 | CGTCTCAG | 0.161 ± 0.0511
34 | GTATCACA | 0.476 ± 0.00651
35 | ATCATTTC | 0.1962 ± 0.00187
36 | TATAGGGA | 0.206 ± 0.00286
37 | ACACCTCG | 0.3009 ± 0.00176
38 | GGATTATA | 0.362 ± 0.0571
39 | AATACCCT | 0.384 ± 0.0168
40 | AGTGGTAT | 0.35 ± 0.0207
41 | GGATCAGA | 0.414 ± 0.0101
42 | ACACCAAC | 0.224 ± 0.00659
43 | AGATCCGA | 0.276 ± 0.0275
44 | ATCTGTGC | 0.153 ± 0.0364

Row | Sequence | binding signal [E-score]
45 | GCTTGATA | 0.351 ± 0.0581
46 | CCACGATC | 0.195 ± 0.0938
47 | GATAATAC | 0.406 ± 0.0398
48 | GGGATAGA | 0.256 ± 0.0216
49 | AATCCCTA | 0.185 ± 0.0203
50 | CCATCTAC | 0.161 ± 0.00787
51 | ATTATCCA | 0.176 ± 0.0268
52 | ATAGTAGC | 0.187 ± 0.0294
53 | GCTGACAC | 0.246 ± 0.0761
54 | AAGATACC | 0.426 ± 0.0219
55 | AGGATAAT | 0.295 ± 0.036
56 | CGATCTCC | 0.31 ± 0.00569
57 | CCAGATGA | 0.203 ± 0.0127
58 | CCGTATAC | 0.36 ± 0.00586
59 | CCGTAATC | 0.169 ± 0.00918
60 | GTATTCCA | 0.202 ± 0.0137
61 | GAAAGATA | 0.324 ± 0.096
62 | ATCGCGCG | 0.213 ± 0.0714
63 | GGATAGCA | 0.241 ± 0.00553
64 | TATCTCGA | 0.248 ± 0.0332
65 | ATATCCTA | 0.415 ± 0.027
66 | TACGGATA | 0.401 ± 0.0137

Row | Sequence | binding signal [E-score]
67 | AACGATAC | 0.435 ± 0.0105
68 | TAGTGAGA | 0.203 ± 0.0506
69 | ATATTCAG | 0.164 ± 0.0437
70 | ACATATCT | 0.233 ± 0.09
71 | AAGGGTAT | 0.41 ± 0.0209
72 | ATCAGATC | 0.394 ± 0.0295
73 | AATAATAC | 0.345 ± 0.0992
74 | GAGGTGTA | 0.233 ± 0.0426
75 | AAATATCA | 0.224 ± 0.158
76 | AAGTATCT | 0.266 ± 0.102
77 | ATTACCCC | 0.177 ± 0.0101
78 | ATATGCGG | 0.274 ± 0.0261
79 | ATACAAGA | 0.239 ± 0.0188
80 | CTATACTA | 0.168 ± 0.0897
81 | TAGTGTGA | 0.184 ± 0.00834
82 | ATACCCTA | 0.452 ± 0.00588
83 | CGAGTACC | 0.185 ± 0.0226
84 | ATCCCCTA | 0.374 ± 0.0124
85 | ATACTATA | 0.371 ± 0.0468
86 | GAGTAATA | 0.204 ± 0.00279
87 | GAAGATCA | 0.196 ± 0.071
88 | ACACCGTC | 0.262 ± 0.00999

Row | Sequence | binding signal [E-score]
89 | GGTATCTA | 0.426 ± 0.0126
90 | ATATCTTA | 0.345 ± 0.0615
91 | AGGGGTAT | 0.451 ± 0.0124
92 | GTATATTA | 0.267 ± 0.0332
93 | AATCCGAG | 0.237 ± 0.07
94 | ATTAATCC | 0.316 ± 0.089
95 | ATGATCCC | 0.448 ± 0.0106
96 | CCCGGGTA | 0.228 ± 0.0421
97 | TGGGATAA | 0.176 ± 0.0405
98 | ACCGGATC | 0.417 ± 0.0393
99 | ATACACAG | 0.289 ± 0.0145
100 | CTCATCTC | 0.158 ± 0.0133
101 | CTATCGAA | 0.228 ± 0.0495
102 | ATATCAAG | 0.423 ± 0.0464
103 | ATCCAAGA | 0.155 ± 0.0124
104 | AACACCCC | 0.268 ± 0.0366
105 | CTATATTA | 0.152 ± 0.0427
106 | TAGGATGA | 0.199 ± 0.0352
107 | AGGGTATG | 0.28 ± 0.0175
108 | TATCTGAA | 0.153 ± 0.0196
109 | AATATCCC | 0.378 ± 0.0135
110 | CTTGATAC | 0.442 ± 0.0251

Reference: paper PMC10668032, “Altered binding affinity of SIX1-Q177R correlates with enhanced WNT5A and WNT pathway effector expression in Wilms tumor”
